The results in this text go back to PubChem BioAssay (NCATS).

The target of assay [1] is Tyrosine-protein kinase Yes (Homo sapiens) (UniProt P07947). The assay is described as follows: qHTS for small molecule inhibitors of Yes1 kinase: Primary Screen (AID 686947). Note: nearly all actives have a fitted effect of over 60% in size. Note: potency is the fitted concentration of half-maximal effect. The method, boiled down: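 Yes1 (4 nM) preincubated 20 min with compound, then 60 min room-temperature reaction with 0.1 mM ATP and 0.3 mg/mL poly(E4Y) in pH 7.5 Tris, 10 mM MgCl2. ADP measured by ADP-Glo luminescence, normalised to enzyme/no-enzyme controls.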
For orientation: qHTS replaces the single test concentration by a dilution series.

Assay [2] can be described thus: qHTS for small molecule inhibitors of Yes1 kinase: Counter Assay (AID 686950).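 Note: no kinase present so only ADP-Glo detection of a fixed ADP amount is tested; luminescence from ADP-Glo reporting ADP in a fixed ATP and ADP mixture; series mostly up to about 77 µM.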 The method, boiled down: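 Enzyme-free ADP-Glo interference check: compounds were preincubated 20 min in buffer, then an ATP/ADP mix (0.08 mM ATP, 0.02 mM ADP final) was added for 60 min at room temperature before two-step ADP-Glo luminescence detection.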

Records with an inconclusive call do not appear. Where a call stands in place of a potency, no number is given. Active and inactive are the calls of the source. Calls come from the whole dose curve; as a rule, active = well fitted curve in the direction sought with a large enough effect; inconclusive = small, poorly fitted or top-dose-only effect, or another doubt; inactive = no such curve, though single readings can be large; an effect the other way counts as inactive or inconclusive.

Sequence of Tyrosine-protein kinase Yes (Homo sapiens) (P07947 whole entry, looked up): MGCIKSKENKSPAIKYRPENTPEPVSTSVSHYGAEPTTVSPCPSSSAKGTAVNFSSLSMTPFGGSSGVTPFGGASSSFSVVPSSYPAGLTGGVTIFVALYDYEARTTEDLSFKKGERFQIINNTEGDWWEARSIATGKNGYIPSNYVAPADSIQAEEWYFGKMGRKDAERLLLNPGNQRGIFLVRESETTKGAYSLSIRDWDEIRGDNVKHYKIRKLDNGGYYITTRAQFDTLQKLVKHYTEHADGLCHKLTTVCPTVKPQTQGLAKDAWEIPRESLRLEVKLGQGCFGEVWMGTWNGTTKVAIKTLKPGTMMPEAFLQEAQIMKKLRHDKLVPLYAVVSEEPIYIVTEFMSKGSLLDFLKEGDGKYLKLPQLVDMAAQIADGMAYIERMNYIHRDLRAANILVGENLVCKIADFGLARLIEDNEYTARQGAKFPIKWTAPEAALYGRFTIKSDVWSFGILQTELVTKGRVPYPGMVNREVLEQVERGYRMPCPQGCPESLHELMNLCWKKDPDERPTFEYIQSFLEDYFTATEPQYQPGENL

On to `COc1cccc(-n2cnc3c(NN=Cc4ccncc4)ncnc32)c1`, for which the Potency in assay [1] is 582 nM (active). For the same molecule, the outcome in assay [2] was inactive.

Turning to `Nc1nc(-c2ccc(F)cc2)c(-c2ccc3ncccc3n2)s1`, the Potency in assay [1] was 463 nM (active). Besides, the outcome in assay [2] was inactive.

Consider `Cn1c(-c2nonc2N)nc2cnccc21`, for which the Potency entry in assay [1] was “inactive”. Besides, in assay [2], the molecule was called inactive.

For the molecule `O=C(OC1CNC(C#Cc2cc3ncnc(Nc4ccc(OCc5cccc(F)c5)c(Cl)c4)c3s2)C1)N1CCOCC1` (centres undefined), the Potency in assay [1] was 6540 nM (active). In assay [2], the molecule was called inactive.

Consider `c1ccc(-c2nc3n(c2-c2ccc4c(c2)OCO4)CCC3)nc1`, for which the Potency entry in assay [1] is “inactive”. Further, the molecule was called inactive in assay [2].

On to `CNC(=O)c1sc(-n2cnc3cc(OC)c(OC)cc32)cc1OCc1ccccc1C(F)(F)F`, for which the Potency in assay [1] is 18400 nM (active). Also, the outcome in assay [2] was inactive.

On to `NS(=O)(=O)c1ccc(Nc2ncc(-c3ccccc3)o2)cc1`, for which the Potency result in assay [1] is “inactive”. Further, the molecule was called inactive in assay [2].

For `O=C1Nc2ccccc2C1=C1CCc2cc(O)ccc21`, the Potency in assay [1] is 9230 nM (active). Also, in assay [2], the outcome was inactive.

In the case of `COC(=O)c1sc(-n2cnc3cc(OC)c(OC)cc32)cc1OCc1ccccc1C(F)(F)F`, the Potency in assay [1] was 654 nM (active). Further, the molecule was called inactive in assay [2].

Take `Cc1ccc2c(-c3ccnc(Nc4ccccc4)n3)c(-c3ccc(F)cc3)nn2n1`: the Potency in assay [1] is 116 nM (active). In assay [2], the molecule was called inactive.

For `N#Cc1c(NC(=O)CN2CCOCC2)sc2c1CCCC2`, in assay [1], the Potency result is “inactive”. In assay [2], the outcome was inactive.

Regarding `CCCN(CCS(C)(=O)=O)Cc1ccc(-c2ccc3ncnc(Nc4ccc(OCc5cccc(F)c5)c(Cl)c4)c3c2)o1`, in assay [1], the Potency is 6540 nM (active). For the same molecule, in assay [2], the outcome was inactive.

As to `NC(=O)CCc1ccccc1Oc1nccc(-c2c(-c3ccc(F)cc3)ncn2C2CCNCC2)n1`, the Potency entry in assay [1] was “inactive”. Besides, the molecule was called inactive in assay [2].

Turning to `COc1ccc(-c2cc3c(N)ncnc3o2)cc1`, in assay [1], the Potency was 6540 nM (active). In assay [2], the molecule was classed as inactive.

On to `CN1CCC(n2cnc(-c3ccc(F)cc3)c2-c2ccnc(NCCO)n2)CC1`, for which the Potency result in assay [1] was “inactive”. The molecule was called inactive in assay [2].

With `COc1ccc(-c2nn3ncccc3c2-c2ccnc(Nc3ccc4c(c3)OCCO4)n2)cc1`, in assay [1], the Potency is 29.2 nM (active). For the same molecule, the molecule was classed as inactive in assay [2].

For the molecule `CS(=O)(=O)Nc1ccc(-c2cc(-c3ccccc3)cc(C(N)=O)c2N)cc1`, the Potency in assay [1] is 13000 nM (active). Besides, the call in assay [2] was inactive.

With `NCc1ccc(-c2nc(-c3ccc(Cl)c(O)c3)c(-c3ccncc3)[nH]2)cc1`, in assay [1], the Potency is 328 nM (active). In assay [2], the molecule was called inactive.

For `CC(C)c1ccc2c(N=Nc3ccc(S(N)(=O)=O)cc3)c(O)[nH]c2c1`, the Potency entry in assay [1] was “inactive”. In addition, the molecule was classed as inactive in assay [2].

On to `Nc1nccc(-c2c(-c3ccc(F)cc3)ncn2CCCN2CCOCC2)n1`, for which the Potency in assay [1] is 9230 nM (active). Moreover, the call in assay [2] was inactive.

With `CCc1cccc(NC(=O)Nc2ccc(Oc3ccc4nc(NC(=O)OC)[nH]c4c3)cc2)c1`, in assay [1], the Potency entry was “inactive”. Also, the molecule was classed as inactive in assay [2].

In the case of `Cc1nnc(-c2ccc(C)c(-c3ccc(C(=O)NCc4ccc(Cl)cc4)cc3)c2)o1`, the Potency entry in assay [1] was “inactive”. For the same molecule, in assay [2], the outcome was inactive.

For `O=C1Nc2ccc(-c3cccnc3)cc2C1=Cc1cc(Br)c(O)c(Br)c1`, the Potency in assay [1] is 412 nM (active). For the same molecule, in assay [2], the result was inactive.

As for `CC1=C(C(=O)Nc2ccc3[nH]ncc3c2)C(c2ccc3ccccc3c2)CC(=O)N1` (centres undefined), in assay [1], the Potency was 582 nM (active). Besides, the result in assay [2] was inactive.

Regarding `Cc1cc(O)cc(C)c1C=Cc1cncc(C(N)=O)c1`, the Potency in assay [1] is 463 nM (active). In addition, the result in assay [2] was inactive.

With `NC(=O)c1sc(-n2cnc3ccccc32)cc1OCc1ccccc1Br`, the Potency in assay [1] was 18400 nM (active). Besides, the call in assay [2] was inactive.

Consider `CS(=O)(=O)CCNCc1cc(-c2cc3c(Nc4ccc(OCc5cccc(F)c5)c(Cl)c4)ncnc3s2)cs1`, for which the Potency in assay [1] is 46300 nM (active). Further, in assay [2], the outcome was inactive.

`COc1cccc(-n2ncc3c(NN=Cc4ccc(C(=O)NCCN(C)C)cc4)ncnc32)c1`: the Potency in assay [1] was 20.7 nM (active). In assay [2], the outcome was inactive.

Take `CN(C)c1cc2c(Nc3ccc4nc(Cc5ccccc5)[nH]c4c3)ncnc2cn1`: the Potency in assay [1] was 412 nM (active). In assay [2], the call was inactive.

As to `FC(F)(F)c1cccc(-c2nn3ncccc3c2-c2ccnc(Nc3ccc4c(c3)OCCO4)n2)c1`, in assay [1], the Potency was 412 nM (active). Moreover, the outcome in assay [2] was inactive.

On to `COC(=O)Nc1nc2ccc(Oc3ccc(NC(=O)Nc4cccc(Cl)c4)cc3)cc2[nH]1`, for which the Potency entry in assay [1] is “inactive”. For the same molecule, the result in assay [2] was inactive.

As to `CCn1c(-c2nonc2N)nc2c(C#CC(C)(C)O)ncc(OC3CCNCC3)c21`, the Potency in assay [1] was 26000 nM (active). The molecule was called inactive in assay [2].

Turning to `Fc1cccc(COc2ccc(Nc3ncncc3C#Cc3ccccc3)cc2Cl)c1`, in assay [1], the Potency result was “inactive”. For the same molecule, in assay [2], the molecule was called inactive.

Consider `COc1cc2ncnc(Nc3ccc4c(cnn4Cc4ccccc4)c3)c2cc1OC`, for which, in assay [1], the Potency was 32.8 nM (active). For the same molecule, the call in assay [2] was inactive.

`NCc1ccc(-n2c(-c3nonc3N)nc3cnccc32)cc1`: the Potency entry in assay [1] was “inactive”. Further, the molecule was classed as inactive in assay [2].

In the case of `COc1cc(C)c(N(C)C(=O)CN(C)C)cc1Nc1nc(Nc2cccc(F)c2C(N)=O)c2cc[nH]c2n1`, the Potency result in assay [1] was “inactive”. For the same molecule, in assay [2], the outcome was inactive.

Turning to `CCn1c(-c2nonc2N)nc2ccccc21`, the Potency entry in assay [1] is “inactive”. Also, in assay [2], the outcome was inactive.
